# According to PubChem BioAssay (Tox21):
# Records with an inconclusive call do not appear. Entries that show only a call come without a potency. Where a structure was tested more than once in an assay, its records may differ in their call. The source made the active and inactive calls. The call rests on the fitted dose curve; in most records, active means well fitted curve in the direction sought with a large enough effect in the repeat runs; inconclusive means weak or mixed curves; inactive means no such curve, though single readings can be large; an effect the other way counts as inactive or inconclusive.
# What was measured:
# [1] = qHTS RealTime-Glo MT Cell Viability Assay in HepG2 cells - 8 hour (AID 1224873); further: nearly all actives have a fitted effect of over 55% in size; further: potency means the concentration at half of the fitted maximal effect
# Method in brief: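 Real-time viability: cells seeded at 600 per well together with NanoLuc and cell-permeant prosubstrate, compounds added after 5 h incubation. Luminescence tracked at 0, 8, 16, 24, 32 and 40 h of exposure.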
# [2] = qHTS RealTime-Glo MT Cell Viability Assay in HEK293 cells - 40 hour (AID 1224874); settings: RealTime-Glo luminescence; max response: stronger effect = lower value; further: nearly all actives have a fitted effect of over 50% in size; further: potency means the concentration at half of the fitted maximal effect
# Method in brief: (§1)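 Luminescence, which tracks viable cell number through reduction of the prosubstrate to a NanoLuc substrate, was read over continuous 37 C culture. Cells (600/well) were premixed with reagent and rested 5 h before 23 nL of compound in DMSO was pinned.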
# [3] = A CellTox Green Cytotoxicity Assay to monitor cytotoxicity in HEK293 cells - 24 hour (AID 1224875); further: series mostly up to about 77 µM; nearly all actives have a fitted effect of over 45% in size
# Method in brief: (§2)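 Fluorescence from a DNA-binding dye excluded by viable cells was measured repeatedly in the same HEK293 wells (600 cells/well) during continuous compound exposure at 37 C. Each assay gives one read point: 0, 8, 16, 24, 32 or 40 h.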
# [4] = A CellTox Green Cytotoxicity Assay to monitor cytotoxicity in HepG2 cells - 16 hour (AID 1224876); further: nearly all actives have a fitted effect of over 45% in size; further: potency means the concentration at half of the fitted maximal effect
# Method in brief: (§3)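 Real-time cytotoxicity: fluorescence of a cell-impermeant cyanine dye binding DNA of dead HepG2 cells, measured repeatedly (0–40 h) during compound exposure at 37 C. Cells seeded 600/well with reagent, dosed after 5 h.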
# [5] = qHTS RealTime-Glo MT Cell Viability Assay in HepG2 cells - 32 hour (AID 1224877); further: nearly all actives have a fitted effect of over 55% in size
# Method in brief: (§4)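 Compound treatment began 5 h after plating HepG2 cells (600/well) with NanoLuc luciferase and prosubstrate. Plates stayed at 37 C for 40 h; luminescence was captured at six time points, 0 h through 40 h.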
# [6] = A CellTox Green Cytotoxicity Assay to monitor cytotoxicity in HepG2 cells - 24 hour (AID 1224878); further: nearly all actives have a fitted effect of over 45% in size; further: potency means the concentration at half of the fitted maximal effect
# Method in brief: as §3
# [7] = A CellTox Green Cytotoxicity Assay to monitor cytotoxicity in HepG2 cells - 40 hour (AID 1224879); further: nearly all actives have a fitted effect of over 40% in size; further: potency means the concentration at half of the fitted maximal effect
# Method in brief: as §3
# [8] = qHTS RealTime-Glo MT Cell Viability Assay in HEK293 cells - 0 hour (AID 1224880); further: nearly all actives have a fitted effect of over 45% in size; further: potency means the concentration at half of the fitted maximal effect
# Method in brief: as §1
# [9] = A CellTox Green Cytotoxicity Assay to monitor cytotoxicity in HEK293 cells - 32 hour (AID 1224881); further: nearly all actives have a fitted effect of over 40% in size; further: potency means the concentration at half of the fitted maximal effect
# Method in brief: as §2
# [10] = A CellTox Green Cytotoxicity Assay to monitor cytotoxicity in HepG2 cells - 0 hour (AID 1224882); further: nearly all actives have a fitted effect of over 35% in size
# Method in brief: as §3
# [11] = A CellTox Green Cytotoxicity Assay to monitor cytotoxicity in HEK293 cells - 8 hour (AID 1224884); further: nearly all actives have a fitted effect of over 35% in size
# Method in brief: as §2
# [12] = qHTS RealTime-Glo MT Cell Viability Assay in HepG2 cells - 16 hour (AID 1224885); further: nearly all actives have a fitted effect of over 50% in size; further: potency means the concentration at half of the fitted maximal effect
# Method in brief: as §4
# [13] = qHTS RealTime-Glo MT Cell Viability Assay in HEK293 cells - 24 hour (AID 1224886); further: nearly all actives have a fitted effect of over 50% in size; further: potency means the concentration at half of the fitted maximal effect
# Method in brief: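 Quantitative high-throughput screen of the Tox21 10K library in HEK293: cells and RealTime-Glo reagents plated together, compound added at 5 h, luminescence monitored through 40 h at 37 C.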
# [14] = qHTS RealTime-Glo MT Cell Viability Assay in HEK293 cells - 8 hour (AID 1224887); further: nearly all actives have a fitted effect of over 50% in size; further: potency means the concentration at half of the fitted maximal effect
# Method in brief: as §1
# [15] = A CellTox Green Cytotoxicity Assay to monitor cytotoxicity in HEK293 cells - 16 hour (AID 1224888); further: nearly all actives have a fitted effect of over 35% in size
# Method in brief: as §2
# [16] = qHTS RealTime-Glo MT Cell Viability Assay in HepG2 cells - 0 hour (AID 1224889); further: nearly all actives have a fitted effect of over 50% in size
# Method in brief: as §4
# [17] = A CellTox Green Cytotoxicity Assay to monitor cytotoxicity in HepG2 cells - 8 hour (AID 1224890); further: nearly all actives have a fitted effect of over 45% in size
# Method in brief: as §3
# [18] = qHTS assay to identify small molecule antagonists of the estrogen receptor alpha (ER-alpha) signaling pathway using the BG1 cell line in the presence of 0.1 nM 17-beta-estradiol - cell viability counter screen (AID 1259241); further: nearly all actives have a fitted effect of over 40% in size; further: potency means the concentration at half of the fitted maximal effect
# Method in brief: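 CellTiter-Fluor read (30 min, 37C) on ER-alpha/ERE-luc VM7Luc4E2 cells; 22 hr compound treatment; agonist 0.1 nM E2 final; same-well multiplex.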
# [19] = A CellTox Green Cytotoxicity Assay to monitor cytotoxicity in HepG2 cells - 32 hour (AID 1224883); further: nearly all actives have a fitted effect of over 50% in size; further: potency means the concentration at half of the fitted maximal effect
# Method in brief: as §3
SMILES,Potency [1],max response [2],Potency [3],Potency [4],Potency [5],Potency [6],Potency [7],Potency [8],Potency [9],Potency [10],Potency [11],Potency [12],Potency [13],Potency [14],Potency [15],Potency [16],Potency [17],Potency [18],Potency [2],Potency [19]
CN1CN(C)CN(C)C1,inactive,-12.7% (inactive),inactive,inactive,inactive,inactive,inactive,inactive,inactive,inactive,inactive,inactive,inactive,inactive,inactive,inactive,inactive,inactive,,
Clc1nc2ccccc2s1,inactive,-10.6% (inactive),inactive,inactive,,inactive,inactive,inactive,inactive,,inactive,inactive,inactive,inactive,inactive,inactive,,inactive,,
CC1=C(/C=C/C(C)=C/C=C/C(C)=C\C=O)C(C)(C)CCC1,inactive,,,inactive,inactive,inactive,,inactive,,inactive,inactive,inactive,,inactive,,inactive,inactive,inactive,46.4 µM (active),inactive
Cc1cc(Nc2ccc(O)cc2)ccc1N,43.5 µM (active),,,inactive,,inactive,,,43.5 µM (active),inactive,inactive,48.8 µM (active),24.4 µM (active),21.8 µM (active),inactive,,inactive,27.2 µM (active),19.4 µM (active),
CCC(C)C(=O)OC (stereo not given),inactive,4.5% (inactive),,inactive,inactive,inactive,inactive,inactive,inactive,inactive,inactive,inactive,inactive,inactive,inactive,,,inactive,,inactive
COc1ccccc1C=O,inactive,3.17% (inactive),,inactive,inactive,inactive,inactive,inactive,inactive,,inactive,inactive,inactive,inactive,inactive,inactive,inactive,inactive,,
CC(C)N=C(N)/N=C(\N)Nc1ccc(Cl)cc1,inactive,,inactive,,inactive,26.8 µM (active),26.8 µM (active),inactive,inactive,inactive,inactive,inactive,23.9 µM (active),,inactive,inactive,,inactive,26.8 µM (active),26.8 µM (active)
Clc1ccc(C(c2ccccc2Cl)C(Cl)Cl)cc1 (stereo not given),inactive,-26.4% (inactive),inactive,inactive,,inactive,inactive,inactive,inactive,inactive,,inactive,38.9 µM (active) and inactive,inactive,inactive,inactive,inactive,inactive,,inactive
Clc1ccc(C(Cn2ccnc2)OCc2c(Cl)cccc2Cl)c(Cl)c1 (stereo not given),inactive,,inactive,,inactive,,,,,,inactive,inactive,16.9 µM (active),,inactive,,,inactive,16.9 µM (active),
Cc1ccc(CCn2c3c(c4cc(Cl)ccc42)CN(C)CC3)cn1,inactive,,,inactive,inactive,,,16.9 µM (active),,inactive,inactive,inactive,9.52 µM (active),,inactive,,inactive,inactive,21.3 µM (active),
Brc1ccccc1-c1ccccc1,inactive,-2.43% (inactive),,41.3 µM (active),inactive,46.3 µM (active),1.84 µM (active),inactive,20.7 µM (active),inactive,inactive,inactive,inactive,,,inactive,,inactive,,46.3 µM (active)
CCOC(=O)CC(C)O (stereo not given),inactive,5.55% (inactive),inactive,inactive,,inactive,inactive,inactive,inactive,inactive,inactive,inactive,inactive,inactive,inactive,inactive,,inactive,,
Cc1occc1SSc1ccoc1C,inactive,-28.3% (inactive),,,inactive,,54.9 µM (active),inactive,,inactive,,inactive,inactive,inactive,inactive,inactive,,inactive,,54.9 µM (active)
